Sm TGR block: S. mansoni TGR enzyme inhibition; purified TGR, DTNB reduction, TNB absorbance 405 nm; Q962Y6; AID 485364; 360,000 compounds, 3% hits; Potency, µM (highest dose often 114 µM), without a hit: at the top dose activity change, negative = inhibition, actives largely listed as inhibitors; further: nearly all actives have a fitted effect of over 60% in size
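First, TGR (20 nM dispensed) and NADPH were mixed with compound. Second, a 15 min room-temperature incubation followed. Third, further NADPH and then DTNB were added to start the reaction. Finally, TNB absorbance was monitored kinetically.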
RE007 growth inh: less growth of the S. pombe RE007 Vpr strain | Potency, µM (titrated, usually from 92.2 µM), without a hit: top-dose activity change, negative = less growth, usual class: inhibitors | AID 651644 | 360,000 compounds, 0.21% hits | S. pombe RE007 Vpr strain, BacTiter-Glo ATP luminescence, 24 h; active means well fitted falling curve with a large enough effect; inconclusive means small, poorly fitted or top-dose-only effect; inactive means no such curve, though single readings can be large or run the other way; further: nearly all actives have a fitted effect of over 50% in size
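Fission yeast strain RE007, carrying one chromosomally integrated HIV-1 vpr copy, was seeded at OD 0.01 in PMG+AL medium with 23 nL pinned compound. After 24 h at 30 °C and 99% humidity, viability was read by BacTiter-Glo luminescence.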
AMA1 RON2 block: inhibitors of Plasmodium falciparum AMA1-RON2 interaction. AlphaScreen AMA1-biotinylated RON2 peptide binding. Potency, µM (highest dose often 58.2 µM), for inactives: top-dose activity change, negative = inhibition, most hits filed as inhibitors. 360,000 compounds, 0.2% hits. AID 720542;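 further: 0% = vehicle wells and -100% = peptide control; nearly all actives have a fitted effect of over 45% in size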
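AMA1 (3D7) with his tag at 25 nM final met compounds first, then biotinylated RON2 peptide at 25 nM; detection used donor plus acceptor beads, 10 µg/mL apiece, read by AlphaScreen after 30 min at room temperature.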
AmpC inh detg: blocks E. coli AmpC beta-lactamase in detergent assay; P00811; AmpC hydrolysis of nitrocefin, absorbance 480 nm, 0.01% Triton; Potency, µM (top dose mostly 114 µM), inactives show at the highest dose activity change, negative = inhibition, actives largely listed as inhibitors; 370,000 compounds, 0.041% hits;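 further: 0% = no-compound wells and -100% = no-enzyme wells; nearly all actives have a fitted effect of over 25% in size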
Target sequence (P00811 whole entry, looked up): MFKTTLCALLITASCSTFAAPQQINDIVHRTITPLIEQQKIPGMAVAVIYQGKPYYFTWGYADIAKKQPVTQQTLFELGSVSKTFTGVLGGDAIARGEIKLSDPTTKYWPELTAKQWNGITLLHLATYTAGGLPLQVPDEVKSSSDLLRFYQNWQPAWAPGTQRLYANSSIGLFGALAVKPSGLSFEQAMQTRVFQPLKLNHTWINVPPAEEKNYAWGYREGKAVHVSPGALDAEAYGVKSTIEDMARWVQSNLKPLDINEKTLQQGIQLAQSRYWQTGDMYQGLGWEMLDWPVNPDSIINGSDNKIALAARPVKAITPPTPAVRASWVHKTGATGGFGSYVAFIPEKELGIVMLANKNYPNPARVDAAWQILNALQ
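AmpC (5.3 nM in the dispensed reagent) in 20 mM phosphate pH 7.0 with 0.01% (detergent screen) or 0.0001% Triton X-100 was preincubated with compounds for 15 min at room temperature. Nitrocefin was then added from an 800 uM solution, and hydrolysis was followed at 480 nm.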
AmpC no deterg: blocks E. coli AmpC beta-lactamase in detergent-free assay; P00811; AmpC nitrocefin hydrolysis, absorbance 480 nm, 0.0001% Triton; 330,000 compounds, 0.52% hits; Potency, µM (titrated, usually from 57.1 µM), for the others: at the highest dose activity change, negative = inhibition, most hits filed as inhibitors;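 further: plate controls were no compound for no effect and no enzyme for full effect; nearly all actives have a fitted effect of over 20% in size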
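20 mM phosphate pH 7.0 + 0.01% (detergent screen) or 0.0001% Triton X-100; 5.3 nM AmpC reagent; cpd preinc 15 min RT; nitrocefin (800 uM stock) to start; A480 q20 s × 4 min; Activity was normalised to no-enzyme and no-compound control wells.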
Numbers without * were called inactive; ? = inconclusive; . = not tested or not shown; ! = not confirmed by another sample; [ ] = another dose, or the depositor's remark. This is a sample that favours compounds with a hit; in the whole collection about 3.2% have one here. Unless noted, the call rests on the fitted dose curve; in most records, active means well fitted curve in the direction sought with a large enough effect; inconclusive means small, poorly fitted or top-dose-only effect, or another doubt; inactive means no such curve, though single readings can be large; an effect the other way counts as inactive or inconclusive. Unless noted, on the % scale 0 is the no-effect control and ±100 the full control effect; potency means the concentration at half of the fitted maximal effect.

SMILES	Sm TGR block	RE007 growth inh	AMA1 RON2 block	AmpC inh detg	AmpC no deterg
Cn1cnc([N+](=O)[O-])c1Sc1ccc([N+](=O)[O-])cc1	.	34%	6%	-5%	-10%
Cc1ccc(CSCC(=O)N(C)CC(=O)Nc2ccc(Br)cc2C)cc1	50µM*	-2%	-16%	-11%	2%
Fc1ccc(-c2noc3ncnc(NCc4ccc(Cl)cc4)c23)cc1	11%	.	.	1%	.
COc1ccccc1Cn1c(-c2ccco2)nc2nc3ccccc3nc21	.	1%	-1%	.	.
Cn1c(O)c(N=NC(=N)N)c2ccccc21	18%	-8%	-9%	-4%	-11%
O=[N+]([O-])c1ccc(Cl)c(-c2ccc(/C=N/c3c(-c4ccco4)nc4ccccn34)o2)c1	-7%	-7%	-9%	-1%	-17%
COC(=O)CCCn1c(C)cc(C(=O)CCl)c1C	7.9µM*	26%	-1%	5%	-6%
Clc1ccc(CNc2ccc(N3CCN(Cc4ccccc4)CC3)cc2)cc1	-21%	2%	7.9µM*	-1%	25%
Cc1ccc(NC(=O)COCc2cc(-c3cccs3)on2)cc1Cl	4%	.	.	4%	.
O=C(c1ccccc1)c1cc(F)c(N2CCOCC2)cc1Cl	-18%	40µM*	7%	-9%	-1%
CCN(CC)CCCNC(=O)c1[nH]c2ccccc2c1Sc1ccc(Cl)cc1	5µM*	1%	-6%	6%	140%
O=S(=O)(NCCn1ccc2ccccc21)c1ccccc1	6%	2%	-2%	-14%	25µM*
N#C/C(=C\c1ccc(N2CCOCC2)o1)C(=O)NC1CCCCC1	35µM*	0%	-6%	-6%	5%
Cc1ccc(-c2cc(C(F)(F)F)c(C#N)c(=O)[nH]2)cc1	-3%	-8%	-8%	?	-11%
CCN1CCc2c(sc(NC(=O)c3ccc(S(=O)(=O)N4CCCC(C)C4)cc3)c2C(=O)OC)C1 (centres undefined)	4%	.	.	-2%	.
C=CCn1c(NC(=O)c2ccco2)c(S(=O)(=O)c2ccccc2)c2nc3ccccc3nc21	45µM*	.	.	?	-27%
CCOC(=O)c1cc(C)n(CC2CCC(C(=O)Nc3ccc(OCC)cc3)CC2)c1C (centres undefined)	-18%	.	.	2%	.
Nc1nc(N2CCN(C(=O)c3ccco3)CC2)nc2ccc(Br)cc12	45µM*	-7%	-3%	-17%	-31%
COc1ccc2c(C)cc(SCC(=O)Nc3nsc(-c4ccccc4C)n3)nc2c1	2%	.	.	-1%	.
CCOC(=O)C1=C(C)Nc2ccccc2N=C1NC(=O)C(c1ccccc1)c1ccccc1	13%	4%	22%	-4%	28µM*
Cc1ccc(-c2nn3c(-c4ccccc4)nnc3c3ccccc23)cc1	-4%	.	.	19%	.
O=C1C2CC=C(Cl)CC2C(=O)N1CCCCCCN1C(=O)C2CC=C(Cl)CC2C1=O (centres undefined)	22µM*	7%	1%	?	13%
CCOC(=O)c1[nH]c2ccccc2c1NC(=O)c1ccccc1OCC	7%	.	.	8%	.
O=C(OCc1cc(=O)n2nc(C3CCCCC3)sc2n1)c1ccc(F)cc1	-1%	.	.	17%	.
CCN(CC)N=Nc1ccc(S(=O)(=O)Nc2nc(C)cc(C)n2)cc1	11µM*!	3%	8%	-2%	-6%
SMILES	Sm TGR block	RE007 growth inh	AMA1 RON2 block	AmpC inh detg	AmpC no deterg
COc1ccc(C2c3sc(=O)[nH]c3SC3C4CCC(C4)C23)cc1OC (centres undefined)	-1%	0%	-3%	3%	-43%
CCCOc1cccc(C2C(C(=O)c3ccc(C)o3)=C(O)C(=O)N2c2nc(C)c(C(C)=O)s2)c1 (centres undefined)	35µM*	9%	30%	4%	-29%
CCOc1ccccc1N1CCN(C2=C(NS(=O)(=O)c3cccs3)C(=O)c3ccccc3C2=O)CC1	45%	-11%	10µM*	?	-13%
CS(=O)(=O)N(CC(=O)NCc1ccco1)Cc1ccc(Cl)cc1	11µM*	-19%	7%	6%	18%
CC(=O)Nc1cccc(C2=CC(c3ccco3)n3ncnc3N2)c1 (centres undefined)	13µM*	.	.	-9%	-18%
CCC(C)n1c(=N)c(S(=O)(=O)c2ccc(C)cc2)cc2c(=O)n3cc(C)ccc3nc21 (centres undefined)	17%	.	.	10%	.
O=C(N/N=C/c1ccncc1)c1ccccc1[N+](=O)[O-]	-11%	4%	19%	?	-24%
CCOc1ccc(C(c2c(O)cc(C)n(CCOC)c2=O)N2CCN(c3ccc(F)cc3)CC2)cc1 (centres undefined)	5.6µM*	.	.	-2%	.
Cc1csc(=O)n1CCC(=O)OCC(=O)NNC(=O)c1ccc(Cl)cc1	35µM*	0%	23%	-5%	-18%
Cn1c(SCC(=O)NCc2ccco2)nnc1C1CC1	.	29%	-5%	.	-29%
Cc1cccc(OCC(=O)Nc2ccccc2C(=O)OCc2cc(=O)n3ccsc3n2)c1	-4%	.	.	-7%	.
Cc1cc(C)cc(N(CC(=O)NCc2ccccc2Cl)S(=O)(=O)c2c(C)noc2C)c1	5%	.	.	0%	.
COC(=O)[C@@H]1C[C@@]2(O)[C@@H](O)[C@@H](O)[C@@H](O)C[C@H]2N1Cc1ccc(Cl)cc1	40µM*	2%	9%	-6%	-32%
O=C(Cc1ccc(-c2ccccc2)cc1)NCCS(=O)(=O)N1CCN(c2ccc(F)cc2)CC1	-3%	.	.	-3%	.
Cc1cc(C(=O)NCc2ccc(C(=O)O)o2)c(C)o1	-3%	8%	-10%	3%	-3%
CS(=O)(=O)c1nc(S(=O)(=O)c2ccc(Cl)cc2)c(N2CCC(C(N)=O)CC2)s1	11µM*	-4%	-1%	0%	4%
Cc1ccc(-c2nc3ccccc3[nH]2)cc1NC(=O)/C=C/c1ccco1	20µM*	-11%	-5%	-12%	-27%
O=C1ON=C(c2ccc(Cl)c([N+](=O)[O-])c2)/C1=C/c1cccc([N+](=O)[O-])c1O	9%	10%	-1%	-18%	-8%
O=C1NC(c2cccc3ccccc23)Nc2ccccc21 (centres undefined)	.	?	9%	.	.
COc1ccc2c(c1)-c1c(ssc1=S)C(C)(C)N2	-6%	-23%	30µM*	?	-31%
CN(C)c1ccc(-[n+]2c(-c3ccccc3)cc(-c3ccccc3)cc2-c2ccccc2)cc1	.	-2%	-26%	5%	88%
O=C1CCCC2=C1C(c1ccc(O)c(O)c1)Nc1ccc3ncccc3c12 (centres undefined)	20µM*	-12%	-20%	-12%	-26%
O=c1[nH]c2cc3c(cc2cc1CN(Cc1nnnn1CC1CCCO1)C1CCCC1)OCO3 (centres undefined)	25µM*	40%	0%	-5%	0%

Source: PubChem BioAssay
